Among the data in PubChem BioAssay (EPA / NIEHS) are outcome and AC50 values, retold here.

Read-out in assay [1]: Tissue Factor, F3 (gene 2152)
Description: BSK_CASM3C_TissueFactor: BioMAP Diversity Plus: CASM3C Assay for Tissue Factor Biomarker Activity (AID 2283052).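 Further: cell surface tissue factor protein level read by ELISA.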 As to conditions: primary human coronary artery smooth muscle cells; actives raise or lower the signal.

Read-out in assay [2]: Interferon-gamma inducible Protein 10 (IP10), CXCL10 (gene 3627)
Description: BSK_hDFCGF_IP10: BioMAP Diversity Plus: hDFCGF Assay for Interferon-gamma inducible Protein 10 (IP10) Biomarker Activity (AID 2283053). As to conditions: primary human foreskin fibroblasts; actives raise or lower the signal. In outline:
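Primary human foreskin fibroblasts exposed to chemicals for 24 h. IP-10 measured by ELISA; changes fitted bidirectionally against DMSO baseline.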

Read-out in assay [3]: Urokinase-type plasminogen activator receptor (uPAR), PLAUR (gene 5329)
Kind of assay: BSK_CASM3C_uPAR: BioMAP Diversity Plus: CASM3C Assay for Urokinase-type plasminogen activator receptor (uPAR) Biomarker Activity (AID 2283054).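 Further: cell-surface uPAR protein level quantified by ELISA.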 Particulars: primary human coronary artery smooth muscle cells; actives raise or lower the signal.

Read-out in assay [4]: Vascular cell adhesion molecule 1 (VCAM1), VCAM1 (gene 7412)
Kind of assay: BSK_CASM3C_VCAM1: BioMAP Diversity Plus: CASM3C Assay for Vascular cell adhesion molecule 1 (VCAM1) Biomarker Activity (AID 2283055).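 Further: VCAM-1 protein level quantified by ELISA on the cells.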 As to conditions: primary human coronary artery smooth muscle cells; actives raise or lower the signal.

Read-out in assay [5]: Collagen III, COL3A1 (gene 1281)
Description: BSK_hDFCGF_CollagenIII: BioMAP Diversity Plus: hDFCGF Assay for Collagen III Biomarker Activity (AID 2283056). Particulars: primary human foreskin fibroblasts; actives raise or lower the signal. In outline:
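hDFCGF primary human dermal fibroblasts; 24 h chemical exposure; collagen III by ELISA; bidirectional curve fit vs DMSO baseline (gain or loss of signal).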

Read-out in assay [6]: Epidermal growth factor receptor (EGFR), EGFR (gene 1956)
Kind of assay: BSK_hDFCGF_EGFR: BioMAP Diversity Plus: hDFCGF Assay for Epidermal growth factor receptor (EGFR) Biomarker Activity (AID 2283057). Particulars: primary human foreskin fibroblasts; actives raise or lower the signal. Summed up: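 Primary human foreskin fibroblasts (hDFCGF system), sampled 24 h after dosing; EGFR quantified by ELISA. Bidirectional fit relative to DMSO baseline; SRB total-protein staining in parallel cultures for cytotoxicity.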

Read-out in assay [7]: Interleukin-8 (IL8), CXCL8 (gene 3576)
Kind of assay: BSK_hDFCGF_IL8: BioMAP Diversity Plus: hDFCGF Assay for Interleukin-8 (IL8) Biomarker Activity (AID 2283058). Particulars: primary human foreskin fibroblasts; actives raise or lower the signal. Summed up: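 ELISA read-out of IL-8 from primary human foreskin fibroblast cultures taken 24 h after dosing; values are bidirectional fits relative to DMSO vehicle.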

A short description of assay [8]: BSK_hDFCGF_Proliferation: Cell Proliferation Assessment in the BioMAP Diversity Plus: hDFCGF Assay (AID 2283059).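 Further: curves fitted for both rise and fall of signal versus DMSO baseline.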 Particulars: primary human foreskin fibroblasts. Summed up:
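Steps: dose primary human dermal fibroblasts (foreskin); […] fix in 10% TCA; stain with 0.1% SRB; read 560 nm; fit gain or loss of signal against DMSO.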

Read-out in assay [9]: Macrophage colony-stimulating factor (MCSF), CSF1 (gene 1435)
Kind of assay: BSK_hDFCGF_MCSF: BioMAP Diversity Plus: hDFCGF Assay for Macrophage colony-stimulating factor (MCSF) Biomarker Activity (AID 2283060). As to conditions: primary human foreskin fibroblasts; actives raise or lower the signal. In outline:
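ELISA read-out of M-CSF in human dermal foreskin fibroblast cultures, 24 h after chemical dosing; gain or loss of signal fitted bidirectionally relative to DMSO baseline.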

A short description of assay [10]: BSK_hDFCGF_SRB: Viability Assessment in the BioMAP Diversity Plus: hDFCGF Assay (AID 2283061).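 Further: cells exposed to compound for 24 h before the read.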 As to conditions: primary human foreskin fibroblasts. Summed up: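 Primary human foreskin fibroblasts; 24 h post-dose; fixed 10% TCA, stained 0.1% SRB, A560 read; total protein as overt cytotoxicity measure; curves fit bidirectionally vs DMSO control.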
Read-out in assay [11]: TIMP metallopeptidase inhibitor 1 (TIMP1), TIMP1 (gene 7076)
Description: BSK_hDFCGF_TIMP1: BioMAP Diversity Plus: hDFCGF Assay for TIMP metallopeptidase inhibitor 1 (TIMP1) Biomarker Activity (AID 2283062). Particulars: primary human foreskin fibroblasts; actives raise or lower the signal. In outline:
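ELISA readout of TIMP-1 from human dermal foreskin fibroblast cultures 24 h post-dosing. Curves were fitted in both directions against DMSO baseline, with SRB total-protein staining in parallel cultures as a cytotoxicity check.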

Read-out in assay [12]: Monokine induced gamma interferon (MIG), CXCL9 (gene 4283)
Kind of assay: BSK_hDFCGF_MIG: BioMAP Diversity Plus: hDFCGF Assay for Monokine induced gamma interferon (MIG) Biomarker Activity (AID 2283063). As to conditions: primary human foreskin fibroblasts; actives raise or lower the signal. In outline:
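Fibroblasts (human foreskin, primary) dosed, 24 h, MIG by ELISA; fit bidirectional vs DMSO.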

Read-out in assay [13]: Matrix Metallopeptidase 1 (MMP1), MMP1 (gene 4312)
Kind of assay: BSK_hDFCGF_MMP1: BioMAP Diversity Plus: hDFCGF Assay for Matrix Metallopeptidase 1 (MMP1) Biomarker Activity (AID 2283064). As to conditions: primary human foreskin fibroblasts; actives raise or lower the signal. In outline: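 Primary human foreskin fibroblasts in the hDFCGF system were dosed with test chemical, and MMP1 was measured by ELISA 24 h later. Values come from bidirectional curve fitting against the DMSO baseline.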

Read-out in assay [14]: Vascular cell adhesion molecule 1 (VCAM1), VCAM1 (gene 7412)
Description: BSK_hDFCGF_VCAM1: BioMAP Diversity Plus: hDFCGF Assay for Vascular cell adhesion molecule 1 (VCAM1) Biomarker Activity (AID 2283065).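 On AC50: VCAM-1 protein level quantified by ELISA after 24 h chemical exposure.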 Particulars: primary human foreskin fibroblasts; actives raise or lower the signal. In outline: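 ELISA read-out of VCAM-1 on human skin fibroblasts, 24 h post-dose; gain or loss of signal fitted bidirectionally against DMSO baseline.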

Read-out in assay [15]: Plasminogen activator inhibitor-1 (PAI1), SERPINE1 (gene 5054)
Kind of assay: BSK_hDFCGF_PAI1: BioMAP Diversity Plus: hDFCGF Assay for Plasminogen activator inhibitor-1 (PAI1) Biomarker Activity (AID 2283066). Particulars: primary human foreskin fibroblasts; actives raise or lower the signal. Summed up: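 Human foreskin fibroblast primary cells, 24 h chemical exposure; PAI-1 measured by ELISA. Bidirectional fitting relative to DMSO; parallel cultures stained with SRB for total protein to flag overt cytotoxicity.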

Read-out in assay [16]: Intercellular Adhesion Molecule 1 (ICAM1), ICAM1 (gene 3383)
Description: BSK_KF3CT_ICAM1: BioMAP Diversity Plus: KF3CT Assay for Intercellular Adhesion Molecule 1 (ICAM1) Biomarker Activity (AID 2283067). As to conditions: primary human keratinocytes with fibroblasts; actives raise or lower the signal. Summed up:
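ELISA readout of ICAM-1; KF3CT human skin co-culture (keratinocytes + foreskin fibroblasts), 24 h post-dose; gain/loss fit vs DMSO baseline.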

Read-out in assay [17]: Interferon-gamma inducible Protein 10 (IP10), CXCL10 (gene 3627)
Description: BSK_KF3CT_IP10: BioMAP Diversity Plus: KF3CT Assay for Interferon-gamma inducible Protein 10 (IP10) Biomarker Activity (AID 2283068). As to conditions: primary human keratinocytes with fibroblasts; actives raise or lower the signal. Summed up:
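KF3CT co-culture (keratinocytes + foreskin fibroblasts), 24 h compound, IP-10 by ELISA; bidirectional fit vs DMSO baseline.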

A short description of assay [18]: BSK_KF3CT_SRB: Viability Assessment in the BioMAP Diversity Plus: KF3CT Assay (AID 2283069).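 Further: total protein by sulforhodamine B staining as a cytotoxicity measure; read 24 h after compound addition.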 Particulars: primary human keratinocytes with fibroblasts. Summed up:
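Human primary keratinocyte plus foreskin fibroblast co-culture exposed to chemicals for 24 h. Total protein measured by 0.1% sulforhodamine B staining after 10% TCA fixation, read at 560 nm; bidirectional fitting versus DMSO baseline.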

Read-out in assay [19]: Interleukin-1 alpha (IL1a), IL1A (gene 3552)
Kind of assay: BSK_KF3CT_IL1a: BioMAP Diversity Plus: KF3CT Assay for Interleukin-1 alpha (IL1a) Biomarker Activity (AID 2283070). As to conditions: primary human keratinocytes with fibroblasts; actives raise or lower the signal. Summed up:
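Human keratinocyte plus foreskin fibroblast primary co-culture, sampled 24 h after chemical dosing. IL-1a measured by ELISA; responses fitted bidirectionally against DMSO baseline (negative control), so gain or loss of signal both count.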

Read-out in assay [20]: TIMP metallopeptidase inhibitor 2 (TIMP2), TIMP2 (gene 7077)
Kind of assay: BSK_KF3CT_TIMP2: BioMAP Diversity Plus: KF3CT Assay for TIMP metallopeptidase inhibitor 2 (TIMP2) Biomarker Activity (AID 2283071). Particulars: primary human keratinocytes with fibroblasts; actives raise or lower the signal. Summed up:
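Co-culture of human primary keratinocytes and foreskin fibroblasts, measured 24 h after chemical dosing. TIMP-2 quantified by ELISA and fitted in both directions relative to DMSO. Cytotoxicity checked in parallel cultures by SRB total-protein staining.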

The source made the active and inactive calls. How the source made its calls: active means hit-call score of the fitted dose curve at least 0.9, where 1 is the maximum; inactive means score below 0.9.

As usually defined, the AC50 is the midpoint of the concentration-response curve, whichever way the signal moves. With `CCCCCOC(=O)c1ccccc1C(=O)OCCCCC`, the result in assay [1], in assay [2], in [3], in assay [4], in assay [6] and in [7] was inactive. Besides, the outcome in assay [8], in [10], in assay [11], in [12], in [13] and in assay [15] was inactive. The outcome in assay [16], in assay [17], in assay [18], in assay [19] and in assay [20] was inactive. For the same compound, the results for the half-maximal activity concentration (AC50) in [5], in assay [9] and in assay [14] were 3.97 µM (active), 9.05 µM (active) and 4.45 µM (active), respectively.
As to `CCCCCCCCOC(=O)c1ccc(C(=O)OCCCCCCCC)c(C(=O)OCCCCCCCC)c1`, the outcome in assay [1], in assay [2], in assay [3], in assay [4], in [5] and in assay [6] was inactive. The outcome in assay [7], in assay [8], in assay [9], in assay [10], in assay [11] and in assay [12] was inactive. The result in assay [13], in [14], in assay [15], in assay [16], in assay [17] and in [18] was inactive. The result in assay [19] and in [20] was inactive.
On to `O=C1CCCO1`, for which the result in assay [1], in assay [2], in assay [3], in assay [4], in assay [5] and in assay [6] was inactive. The result in assay [7], in assay [8], in assay [9], in assay [10], in assay [11] and in assay [12] was inactive. The result in [13], in [14], in [15], in assay [16], in assay [17] and in [18] was inactive. Also, the outcome in [19] and in assay [20] was inactive.
`Nc1ccc(Cc2ccc(N)cc2)cc1`: the outcome in assay [1], in assay [2], in [3], in [4], in [5] and in assay [6] was inactive. Further, the result in assay [7], in assay [8], in assay [9], in assay [10], in assay [11] and in [12] was inactive. In addition, the outcome in [13], in assay [14], in assay [15], in [16], in assay [17] and in assay [18] was inactive. Moreover, the outcome in [19] and in assay [20] was inactive.
Consider `N#CC(Br)Br`, for which the result in assay [1], in assay [2], in assay [3], in assay [4], in assay [5] and in assay [6] was inactive. The outcome in assay [7], in assay [8], in assay [9], in [10], in [11] and in assay [12] was inactive. For the same compound, the result in assay [13], in assay [14], in assay [15], in [16], in assay [17] and in assay [18] was inactive. Besides, the outcome in [19] and in assay [20] was inactive.
For the compound `CN(C)c1ccccc1`, the result in assay [1], in [2], in [3], in [4], in assay [5] and in [6] was inactive. Besides, the outcome in assay [7], in assay [8], in assay [9], in assay [10], in [11] and in assay [12] was inactive. For the same compound, the outcome in [13], in assay [14], in [15], in assay [16], in assay [17] and in assay [18] was inactive. In addition, the result in assay [19] and in assay [20] was inactive.
